Measured values: PubChem BioAssay AID2540 (Sanford-Burnham Center for Chemical Genomics, 2010)
Hit rate of the full screen: of about 330,000 compounds, about 4,100 (1.2%) were called active. Only a selection was taken, and actives are over-represented in it overall. Values without a mark were called inactive. No stated cut-off is given here; in the data, active means inhibition above about 50%; inactive means the rest.

Biological target: Sentrin-specific protease 8 (Homo sapiens) (UniProt Q96LD8)
Test: SENP8 protease inhibitors, primary screen, biochemical, luminescence (AID 2540)
Conditions: purified SENP8, Z-RLRGG-aminoluciferin cleavage, at 10 µM, active compounds read high

Sequence of Sentrin-specific protease 8 (Homo sapiens) (Q96LD8 whole entry, looked up): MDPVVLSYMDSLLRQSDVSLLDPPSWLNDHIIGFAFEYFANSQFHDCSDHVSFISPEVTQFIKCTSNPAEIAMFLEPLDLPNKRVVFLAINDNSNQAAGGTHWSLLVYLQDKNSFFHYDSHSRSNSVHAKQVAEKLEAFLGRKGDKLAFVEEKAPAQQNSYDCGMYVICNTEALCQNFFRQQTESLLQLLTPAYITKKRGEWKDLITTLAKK

Row | Structure (SMILES) | inhibition
1 | O=C(CCCCO)c1ccc(O)c(Cl)c1 | -4.6%
2 | Cc1cc(=O)[nH]c(N/N=C/c2ccc3c(c2)OCCO3)n1 | -1.24%
3 | CCC(C)(C)c1ccc(Oc2ccc(NC(=O)COC(=O)C3=COCCO3)cc2)cc1 | -2.31%
4 | CCc1ccc(NC(=O)N2CCc3ccccc3C2)cc1 | -3.45%
5 | COc1ccc(-c2cc3ccc(OCc4nn[nH]n4)cc3oc2=O)cc1 | 39.6%
6 | Clc1ccc2c(c1)C1=C(C(c3ccncc3)O2)C(c2ccc(Br)cc2)n2ncnc2N1 (centres undefined) | -1.86%
7 | Cc1cc(C(=O)Nc2nnc(C3CC3)s2)c(C)s1 | 74.1% (active)
8 | CN1CCN(Cc2nc3cc(NC(=O)COc4ccc([N+](=O)[O-])cc4)ccc3n2C)CC1 | 0.315%
9 | N#Cc1c(N2CCCCC2)nc(N)c2c(N)nc(SCC(=O)O)cc12 | 70.8% (active)
10 | O=C(COC(=O)c1cnccn1)Nc1cccc2ccccc12 | 1.04%
11 | Cc1cccc(CN2CCC(CNC(=O)Nc3ccc(F)c(Cl)c3)CC2)c1 | -1.33%
12 | O=c1c2ccccc2ncn1/N=C/c1ccccc1 | 80.9% (active)
13 | Clc1ccc(-c2cc(C3CCNCC3)[nH]n2)c(Cl)c1 | 0.621%
14 | Cc1cccc(C)c1NC(=O)CNC(=O)c1ccc2c(c1)OCCO2 | -10.7%
15 | O=C(OC1CCOC1=O)c1cccc(S(=O)(=O)Nc2ccc(F)cc2)c1 (centres undefined) | 2.88%
16 | CC(C)CC(=O)NC(=S)Nc1ccc(F)cc1F | 3.9%
17 | CCOC(=O)CSc1nnc(-c2ccc([N+](=O)[O-])cc2)o1 | 1.65%
18 | CCCc1cc(C(=O)Nc2ccc(Cl)cn2)cs1 | 66.2% (active)
19 | Cc1cccc2cc3c(N)c(C(=O)N4CCCc5ccccc54)sc3nc12 | -4.99%
20 | CCCc1ccc(OCCNC(=O)c2ccccc2Br)cc1 | 7.2%
21 | CCCOC(=O)c1c(NC(=O)c2cnn3c2NC(c2ccccc2)CC3C(F)(F)F)sc2c1CCCC2 (centres undefined) | -1.5%
22 | COc1ccc(C2/C=C\CN(S(=O)(=O)c3cccs3)CC(=O)N2Cc2ccc(F)cc2)cc1 (centres undefined) | -0.424%
23 | Cc1cc(C)c(C#N)c(SCS(=O)c2ccc(C(C)(C)C)cc2)n1 (centres undefined) | -4.22%
24 | Cc1cccc(NC(=O)Nc2ccc3c(c2)OCO3)n1 | 13.3%
25 | c1ccc(Nc2nc(-c3ccncc3)cs2)nc1 | 80.4% (active)

Row | Structure (SMILES) | inhibition
26 | Cc1ccc(C)c(NC(=O)CN(C)C(=O)c2ccc3ncsc3c2)c1 | -13.6%
27 | Cc1cn(C)c(=O)n(C)c1=O | -18.1%
28 | COc1ccccc1-n1c(-c2cc(-c3ccco3)[nH]n2)n[nH]c1=S | 3.44%
29 | Cc1ccc(-c2cn(S(=O)(=O)c3cccc([N+](=O)[O-])c3)nc2N)cc1 | -7.7%
30 | CCN(CC)CCNc1nc(-c2ccc(OC(F)F)cc2)c(C)s1 | -5.12%
31 | O=C(CCC(=O)c1cccs1)Nc1nc2ccccc2s1 | -9.74%
32 | COc1ccc(-c2csc(NC(=O)COC(=O)Cc3ccc(Cl)cc3Cl)n2)cc1 | 2.3%
33 | O=C(OCc1ccccc1F)c1ccc2c(c1)OCCO2 | 80.2% (active)
34 | COc1ccc(CNC(=O)COC(=O)c2c(C)nn(-c3ccccc3)c2C)cc1OC | -2.1%
35 | CCOc1ccccc1N1C(=O)CC(Sc2nccc(C)n2)C1=O (centres undefined) | 1.56%
36 | Fc1cccc(Cl)c1COc1ccc(-c2nnco2)cc1 | -0.803%
37 | CC(CNc1ccc([N+](=O)[O-])c2cccnc12)Nc1c([N+](=O)[O-])cc(C(F)(F)F)cc1[N+](=O)[O-] (centres undefined) | -1.48%
38 | CC(C)c1c(C(=O)N/N=C/c2ccc(-c3ccccc3)cc2)nnn1-c1nonc1N | 9.04%
39 | O=C(NN1C(=O)C2C3C=CC(O3)C2C1=O)c1ccccc1 (centres undefined) | -0.512%
40 | Cc1cccc(NC(=O)Cc2ccc(Br)cc2)n1 | -12.8%
41 | CC(=O)N1CC2(C)CN(C(C)=O)CC(C)(C1)C2=O | 1.73%
42 | CCCCCc1ccc(-c2ccc(OCC)cc2)nc1 | -5.58%
43 | CN=C(NC#N)NCCSCc1nc[nH]c1C | -4.47%
44 | Cc1c(C(=O)N(C)CCc2cnn(C)c2)oc2c(F)cccc12 | 3.74%
45 | CC(C)C(=O)Nc1nnc(SCC(=O)N2C(C)CCCC2C)s1 (centres undefined) | -3.68%
46 | CCC(C)c1ccc(NC(=S)N2CCCC2)cc1 (centres undefined) | -3.49%
47 | CCN1CCN(c2ccc(S(=O)(=O)N3CCCCC3)cc2NC(=O)c2cccc(NC(C)=O)c2)CC1 | -4.93%
48 | NC(=O)CC[C@@H]1NC(=O)[C@@H]2CCCN2C(=O)c2cc([N+](=O)[O-])cc(F)c2NCCC[C@@H](C(N)=O)NC1=O | -2.54%
49 | O=C(COC(=O)c1ccc(F)cc1)Nc1ccc2c(c1)OCO2 | -15.4%
50 | O=C(O)c1ccccc1OCc1ccccc1Cl | 1.22%

Row | Structure (SMILES) | inhibition
51 | Cc1cccc(C)c1Nc1nnc(SCC(=O)Nc2sccc2C#N)s1 | 9.07%
52 | O=C(Nc1ccccc1)c1ccc2c(c1)OCO2 | 66.7% (active)
53 | CSc1cccc(NC(=O)CSc2ccccc2)c1 | -14.5%
54 | COC(=O)c1ccc(Sc2ccc(F)cc2)c(N)c1 | -1.32%
55 | Cn1cnc(C(F)(F)F)c1-c1ccc([N+](=O)[O-])cc1 | 2.27%
56 | CCOC(=O)c1ccc(Nc2cc3ccccc3c(=O)[nH]2)cc1 | 64.2% (active)
57 | O=C(CN(c1ccccc1)S(=O)(=O)c1ccc(Cl)cc1)Nc1ccccc1C(=O)N1CCCC1 | 2.45%
58 | Cc1cc(Nc2ccc(Br)cc2)nc2ccccc12 | -6.96%
59 | CC(C)Cn1c(N)c(C(=O)NCc2cccs2)c2nc3ccccc3nc21 | 90% (active)
60 | O=C1N/C(=C/c2cccs2)C(=O)N1Cc1ccc(F)cc1 | -10%
61 | COc1ccccc1OC(C)C(=O)Nc1ccc(S(=O)(=O)Nc2nccs2)cc1 (centres undefined) | -3.08%
62 | COc1ccc(N2CCN(C(=O)CNS(=O)(=O)c3ccc(C)c(C)c3)CC2)cc1 | -6.38%
63 | O=c1[nH]cnc(O)c1C(c1ccc(F)cc1)c1c(O)nc[nH]c1=O | -12.7%
64 | CC(C)N(C(=O)Cn1cc(SCC(=O)N2CCCC2)c2ccccc21)C(C)C | 55.6% (active)
65 | O=C(Nc1cc(Cl)ccc1N1CCOCC1)c1ccc(N2CCCC2=O)cc1 | 6.24%
66 | O=C(O)C(F)(F)C(NCc1ccccc1)c1ccccc1 (centres undefined) | -6.64%
67 | CSc1ccc(/C=N/NC(=O)c2cccc(Cl)c2)cc1 | 89.4% (active)
68 | CCCCCC(=O)N1CCN(S(=O)(=O)c2ccc3c(c2)OCCCO3)CC1 | 0.168%
69 | CC(=O)Nc1ccc(/C=C/C(=O)c2ccccc2)cc1 | -16.7%
70 | O=C(CN1CCN(c2ccccc2F)CC1)c1ccc2c(c1)OCO2 | -9.99%
71 | O=C(Nc1nnc(S(=O)(=O)N2CCCCCC2)s1)c1cccc(Br)c1 | 71.5% (active)
72 | CCN(Cc1ccccc1)C(=O)CN1C(=S)NC(C)(C)CC1C (centres undefined) | -3.88%
73 | Cc1ccc2nc(/C(C#N)=C\c3ccc(OC(=O)c4cccs4)cc3)[nH]c2c1 | 3.01%
74 | CS(=O)(=O)Nc1cccc(-c2cn3ccccc3n2)c1 | -1.75%
75 | COc1ccc(C(=O)OCC(=O)Nc2ccc3[nH]c(=O)[nH]c3c2)c(OC)c1OC | 2.13%

Row | Structure (SMILES) | inhibition
76 | CN1C(C(=O)NCc2ccco2)CC2Cn3c(nc4ccccc43)C21 (centres undefined) | -18.3%
77 | O=C(Nc1ccccc1)Nc1ccccc1C(=O)NCc1ccco1 | 65.9% (active)
78 | O=C(COC(=O)c1cccnc1Cl)Nc1ccc(S(=O)(=O)N2CCOCC2)cc1 | -1.74%
79 | CCOc1c2ccc(C(=O)NC3CCCc4ccccc43)cc2nn1CC (centres undefined) | -8.27%
80 | O=C(OC1CCOC1=O)c1ccc(-c2nc3ccccc3s2)s1 (centres undefined) | 93.9% (active)
81 | COc1ccc(C(=O)Nc2cccc(S(C)(=O)=O)c2)cc1 | -4.36%
82 | CSc1nnc2ccc(-c3ccc(C)cc3)nn12 | -14.2%
83 | O=C(COC(=O)c1ccncc1)Nc1ccc2c(c1)OCO2 | 8.05%
84 | CCCCCc1ccc(-c2cn(Cc3ccc4ccccc4c3)nn2)cc1 | -9.63%
85 | CN(C(=O)Nc1ccc(Cl)cc1)n1cnc2ccccc2c1=O | -6.28%
86 | CC(=O)N(C1=C(Cl)C(=O)c2ccccc2C1=O)c1ccc(C(=O)O)cc1 | 61.8% (active)
87 | O=C(NCC1CCCO1)c1cc2c(s1)CCCC2 (centres undefined) | 0.761%
88 | COc1ccc(C)cc1NC(=O)CSc1nnc2ccc(-c3ccccn3)nn12 | 4.77%
89 | C[C@H](NC(=O)c1ccccc1Cl)C(=O)OCC(=O)N1CCN(c2ccccc2)CC1 | 2.29%
90 | CN(CCOc1ccccc1)Cc1nc2cc(Cl)ccc2c(=O)[nH]1 | 0.32%
91 | O=C(Nc1sc2c(c1C(=O)O)CCC2)c1ccccc1F | 86.7% (active)
92 | CCC(=O)Nc1ccc2nn(-c3ccc(F)cc3)nc2c1 | 63.6% (active)
93 | COC(C/C=C/C(=O)[C@@H](C)OCc1ccccc1)OC | -1.1%
94 | CN(Cc1nc2ccccc2s1)C(=O)c1ccc(F)cc1 | -4.17%
95 | Clc1ccc(-c2cc(-c3ccccn3)on2)c(Cl)c1 | 98% (active)
96 | COc1cc(C2C(C(=O)c3cccs3)=C(O)C(=O)N2CCN2CCOCC2)ccc1OCCC(C)C (centres undefined) | -3.6%
97 | CC(=O)N1CC(C)c2scc(C)[n+]2-c2ccccc21 (centres undefined) | 0.506%
98 | CCc1noc(C)c1C(=O)Nc1nc(-c2ccccc2)cs1 | -12.4%
99 | c1ccc(-c2noc(-c3cccs3)n2)nc1 | 88.9% (active)
